Measured values taken from publication PMC7862700, “An all-to-all approach to the identification of sequence-specific readers for epigenetic DNA modifications on cytosine”.

Columns and labels:
Experiment in all cases: DAPPL (digital affinity profiling via proximity ligation, sequencing); 10 mM Tris-HCl pH 7.5, 50 mM NaCl, 1 mM DTT, 4% glycerol, room temperature, 30 min; GST-TFs on glutathione beads, 16-mer random dsDNA library, 0.1% formaldehyde crosslink after washing; high values mean tight binding
[1] = molecular target: T1, FEV (Homo sapiens, UniProt Q99581 1-238); details: protein: recombinant; tags: N-terminal GST; dsDNA, one strand shown
T1 sequence: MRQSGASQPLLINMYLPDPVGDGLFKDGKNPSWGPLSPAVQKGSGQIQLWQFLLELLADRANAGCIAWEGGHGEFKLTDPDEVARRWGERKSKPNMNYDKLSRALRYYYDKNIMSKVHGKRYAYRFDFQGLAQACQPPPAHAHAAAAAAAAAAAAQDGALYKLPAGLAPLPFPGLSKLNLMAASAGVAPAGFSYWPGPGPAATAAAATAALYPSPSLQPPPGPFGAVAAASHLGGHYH
Method in brief: (§1)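 Yeast served to express human transcription factors as GST fusions, which were then captured on glutathione beads and labelled with DNA barcodes. Pooled with a tag-only sample, they were incubated with 200 nmole of a 16-mer random double-stranded DNA library for 30 min at room temperature in Tris/NaCl/DTT/glycerol buffer, washed, crosslinked with 0.1% formaldehyde, ligated by proximity, amplified by PCR and sequenced. Dividing each hexamer's read frequency for a factor by its frequency for the tag-only sample gives the binding signal.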

[2] = molecular target: ETV5 (Homo sapiens, UniProt P41161 1-510); details: protein: recombinant; tags: N-terminal GST; dsDNA, one strand shown
Method in brief: as §1

[3] = molecular target: HSF1 (Homo sapiens, UniProt Q00613 1-529); details: protein: recombinant; tags: N-terminal GST; chain copies: 3; dsDNA, one strand shown
Method in brief: as §1

[4] = molecular target: T2, SPIC (Homo sapiens, UniProt Q8N5J4 1-248); details: protein: recombinant; tags: N-terminal GST; dsDNA, one strand shown
T2 sequence: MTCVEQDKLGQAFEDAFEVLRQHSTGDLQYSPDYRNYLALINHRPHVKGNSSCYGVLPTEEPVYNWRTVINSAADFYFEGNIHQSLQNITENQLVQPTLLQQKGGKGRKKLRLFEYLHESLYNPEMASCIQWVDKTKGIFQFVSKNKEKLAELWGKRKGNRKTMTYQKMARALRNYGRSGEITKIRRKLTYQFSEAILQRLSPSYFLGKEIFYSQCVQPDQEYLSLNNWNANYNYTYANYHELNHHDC
Method in brief: as §1

[5] = molecular target: ELF4 (Homo sapiens, UniProt Q99607 1-663); details: protein: recombinant; tags: N-terminal GST; dsDNA, one strand shown
Method in brief: as §1

[6] = molecular target: T3, ELK4 (Homo sapiens, UniProt P28324-2 1-405); details: protein: recombinant; tags: N-terminal GST; dsDNA, one strand shown
T3 sequence: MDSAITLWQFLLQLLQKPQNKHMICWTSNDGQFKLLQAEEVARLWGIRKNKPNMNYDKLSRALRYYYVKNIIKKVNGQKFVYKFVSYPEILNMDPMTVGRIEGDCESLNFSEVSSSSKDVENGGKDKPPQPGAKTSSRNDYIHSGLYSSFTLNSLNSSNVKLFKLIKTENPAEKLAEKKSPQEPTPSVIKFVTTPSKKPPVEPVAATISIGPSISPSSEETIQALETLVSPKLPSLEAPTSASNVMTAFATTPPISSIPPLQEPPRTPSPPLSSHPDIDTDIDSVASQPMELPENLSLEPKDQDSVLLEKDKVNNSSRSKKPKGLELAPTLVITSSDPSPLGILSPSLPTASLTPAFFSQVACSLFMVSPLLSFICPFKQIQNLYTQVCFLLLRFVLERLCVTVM
Method in brief: as §1

[7] = molecular target: T4, ETV2 (Homo sapiens, UniProt O00321 1-342); details: protein: recombinant; tags: N-terminal GST; dsDNA, one strand shown
T4 sequence: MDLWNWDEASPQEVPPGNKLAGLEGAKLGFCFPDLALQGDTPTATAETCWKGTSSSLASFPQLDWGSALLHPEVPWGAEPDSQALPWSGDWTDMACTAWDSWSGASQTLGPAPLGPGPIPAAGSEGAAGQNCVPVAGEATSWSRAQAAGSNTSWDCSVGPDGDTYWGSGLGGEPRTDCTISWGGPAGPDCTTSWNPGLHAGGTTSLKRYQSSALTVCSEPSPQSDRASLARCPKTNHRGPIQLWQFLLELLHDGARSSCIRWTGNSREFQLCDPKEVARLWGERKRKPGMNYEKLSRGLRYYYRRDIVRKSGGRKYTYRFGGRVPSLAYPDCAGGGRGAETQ
Method in brief: as §1

[8] = molecular target: T5, ELF3 (Homo sapiens, UniProt P78545 1-371); details: protein: recombinant; tags: N-terminal GST; dsDNA, one strand shown
T5 sequence: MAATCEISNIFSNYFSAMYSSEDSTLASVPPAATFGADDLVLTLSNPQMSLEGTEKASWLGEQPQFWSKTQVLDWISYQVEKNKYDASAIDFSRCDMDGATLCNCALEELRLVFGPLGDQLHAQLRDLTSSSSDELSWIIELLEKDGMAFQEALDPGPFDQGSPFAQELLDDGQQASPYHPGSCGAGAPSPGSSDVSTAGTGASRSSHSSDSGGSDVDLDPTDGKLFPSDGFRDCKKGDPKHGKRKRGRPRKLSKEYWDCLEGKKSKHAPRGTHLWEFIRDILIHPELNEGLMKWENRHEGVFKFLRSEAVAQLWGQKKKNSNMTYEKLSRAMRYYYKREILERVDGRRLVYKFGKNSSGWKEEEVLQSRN
Method in brief: as §1

[9] = molecular target: CRX (Homo sapiens, UniProt O43186 1-299); details: protein: recombinant; tags: N-terminal GST; dsDNA, one strand shown
Method in brief: as §1

Sequence of CRX (O43186 whole entry): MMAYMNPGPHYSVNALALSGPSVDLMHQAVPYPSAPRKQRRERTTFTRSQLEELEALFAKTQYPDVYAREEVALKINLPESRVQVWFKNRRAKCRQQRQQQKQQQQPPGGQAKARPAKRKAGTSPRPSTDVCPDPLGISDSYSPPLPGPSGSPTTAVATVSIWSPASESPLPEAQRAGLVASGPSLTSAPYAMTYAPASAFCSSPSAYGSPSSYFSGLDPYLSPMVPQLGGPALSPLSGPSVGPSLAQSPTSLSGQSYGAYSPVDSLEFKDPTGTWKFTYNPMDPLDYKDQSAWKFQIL
Sequence of ETV5 (P41161 whole entry): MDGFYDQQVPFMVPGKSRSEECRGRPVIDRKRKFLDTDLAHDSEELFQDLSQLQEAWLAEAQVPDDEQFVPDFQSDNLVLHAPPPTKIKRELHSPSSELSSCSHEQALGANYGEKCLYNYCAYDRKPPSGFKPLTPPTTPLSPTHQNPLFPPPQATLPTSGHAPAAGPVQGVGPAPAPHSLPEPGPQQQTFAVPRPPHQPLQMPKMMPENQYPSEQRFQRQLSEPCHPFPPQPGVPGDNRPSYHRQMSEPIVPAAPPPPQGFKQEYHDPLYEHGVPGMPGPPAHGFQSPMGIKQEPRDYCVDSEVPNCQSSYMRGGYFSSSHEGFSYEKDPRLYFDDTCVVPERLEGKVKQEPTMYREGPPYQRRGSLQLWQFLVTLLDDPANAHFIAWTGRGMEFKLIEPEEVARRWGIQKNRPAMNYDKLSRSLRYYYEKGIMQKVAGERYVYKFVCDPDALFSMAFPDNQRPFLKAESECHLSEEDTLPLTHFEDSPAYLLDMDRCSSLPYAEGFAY
Sequence of HSF1 (Q00613 whole entry): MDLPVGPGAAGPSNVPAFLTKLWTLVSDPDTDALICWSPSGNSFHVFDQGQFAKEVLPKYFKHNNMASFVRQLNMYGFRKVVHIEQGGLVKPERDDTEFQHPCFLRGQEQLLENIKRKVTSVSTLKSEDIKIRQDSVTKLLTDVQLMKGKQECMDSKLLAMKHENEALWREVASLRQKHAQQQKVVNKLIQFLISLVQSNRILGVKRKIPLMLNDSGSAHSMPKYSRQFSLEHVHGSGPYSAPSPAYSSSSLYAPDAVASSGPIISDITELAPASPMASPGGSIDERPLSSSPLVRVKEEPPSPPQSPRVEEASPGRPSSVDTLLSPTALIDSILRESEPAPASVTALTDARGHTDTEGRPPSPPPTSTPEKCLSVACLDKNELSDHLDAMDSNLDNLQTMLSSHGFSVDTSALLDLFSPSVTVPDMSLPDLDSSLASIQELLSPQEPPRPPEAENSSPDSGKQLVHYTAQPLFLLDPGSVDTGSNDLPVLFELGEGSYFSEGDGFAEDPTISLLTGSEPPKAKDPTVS
Sequence of ELF4 (Q99607 whole entry): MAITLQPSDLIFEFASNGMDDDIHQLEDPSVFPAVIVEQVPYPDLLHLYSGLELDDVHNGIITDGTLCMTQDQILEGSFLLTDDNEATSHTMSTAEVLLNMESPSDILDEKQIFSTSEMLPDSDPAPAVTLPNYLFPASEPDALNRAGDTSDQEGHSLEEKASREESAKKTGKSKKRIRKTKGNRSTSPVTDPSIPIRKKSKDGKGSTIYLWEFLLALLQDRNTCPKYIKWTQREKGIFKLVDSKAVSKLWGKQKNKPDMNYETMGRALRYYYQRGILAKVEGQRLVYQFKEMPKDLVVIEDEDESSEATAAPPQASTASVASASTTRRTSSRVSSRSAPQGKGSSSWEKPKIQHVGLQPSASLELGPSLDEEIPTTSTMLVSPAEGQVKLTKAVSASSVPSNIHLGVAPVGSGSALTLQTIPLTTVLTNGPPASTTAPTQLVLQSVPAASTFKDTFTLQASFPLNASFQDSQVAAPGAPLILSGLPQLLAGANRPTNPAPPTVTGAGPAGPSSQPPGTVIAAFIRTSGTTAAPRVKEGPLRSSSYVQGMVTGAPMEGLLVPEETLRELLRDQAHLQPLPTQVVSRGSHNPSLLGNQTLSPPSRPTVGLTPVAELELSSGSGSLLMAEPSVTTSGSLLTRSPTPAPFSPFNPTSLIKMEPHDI

In the case of TATCAC, the binding signal [1] is reported as 1.21 fold enrichment (6-mer frequency, TF over GST control), the binding signal [2] is reported as 1.24 fold enrichment (6-mer frequency, TF over GST control) and the binding signal [3] is reported as 1.14 fold enrichment (6-mer frequency, TF over GST control). For the same sequence, the binding signal [4] was 1.17 fold enrichment (6-mer frequency, TF over GST control), the binding signal [5] was 1.24 fold enrichment (6-mer frequency, TF over GST control) and the binding signal [6] was 1.18 fold enrichment (6-mer frequency, TF over GST control). The binding signal [7] was 1.34 fold enrichment (6-mer frequency, TF over GST control), the binding signal [8] was 1.25 fold enrichment (6-mer frequency, TF over GST control) and the binding signal [9] was 1.35 fold enrichment (6-mer frequency, TF over GST control).
